The values below come from the OligoGym collection.
Note: reference of the scale not given here.

The target in the first assay is GRK1. The assay can be described thus: pooled miR-30 sensor sort-seq; sequence = guide strand. Particulars: shRNA.
Sequence TAAACTTCGCCACTATCCCCTC displayed a sensor-assay potency score (higher = more potent) of -0.678.
Still for that read-out and setting: the value for TAGTCCTCGATGTCTTTCCAGA was -1.36.
The same measure, in the same setting: the value for TTAAGGTCCTTGAAGAGGGGGT was 0.091.
Same read-out and setting: the value for TTTGCGTAGACAGTTTTGGAGT was -0.657; that for TTAAACTTCGCCACTATCCCCT was 0.34; that for TTCTTGTTCAGCTTCTTGCAGG was -0.533.
In turn, TTGTTCAGCTTCTTGCAGGCAT gave a sensor-assay potency score (higher = more potent) of 0.349.
Same read-out and setting: as for TAGACAGTTTTGGAGTCTGGGA, the figure is -1.3.
TTGTCGCAGGTCTCATCTCTGA: the sensor-assay potency score (higher = more potent) is -1.13.

The next assay concerns the target GRSF1. The description is as above. Particulars: shRNA.
As to ATGTATTCCATTCTCACCGTTG, the sensor-assay potency score (higher = more potent) is -1.12.
On the same count and under the same terms, as for TCGATTACCAATTTCTTCCCTG, the figure is -0.139; as for TATACTTCCACATACCGCTGGC, -0.174; as for TTCTTCTAAACAGTCCACTATG, -0.687.
Still for that read-out and setting: as for TTCATGTTCTTCAAAGACCATT, the figure is -0.97; as for TAGCAGTAGGAAAAGATGCGAT, -0.689.
Still for that read-out and setting: as for TAAGGCTTTCTGCACATCCTGC, the figure is -0.572; as for TCTGCTTGGAAATATCTCGATG, -0.758; as for TTTCTTCTTCTAAACAGTCCAC, -0.0512.
Sequence TTCTTCTTCTAAACAGTCCACT registered a sensor-assay potency score (higher = more potent) of -0.559.
The same measure, in the same setting: the value for TTGAGCATCGCTGCAACAGCAT was -0.486; that for TTATATACTTAGCAGTAGGAAA was -1.31.

In a further assay the target is GSTO1. Described as above. Particulars: shRNA.
Sequence ATATTGATGACTTCATGCCTGA returned a sensor-assay potency score (higher = more potent) of -0.0136.
Same read-out and setting: as for TCTAATAAAGCTTCCTACCAAG, the figure is -0.981; as for TGAGACTGTGGGATCTTCCTTC, 0.458.
On the same count and under the same terms, the value for TTTCTCACTAGTAAGCAGGGCT was 0.254; that for TAACTTCATTGCTTCCAGCCGT was -0.351.
In turn, TCTAAGATCATCTTCTGGCAAG returned a sensor-assay potency score (higher = more potent) of -0.832.
For TTTTCTTAAAGAACCACTCAGG, the sensor-assay potency score (higher = more potent) is -0.256.
Still for that read-out and setting: the value for TTATTAGTCAGAACCTCCTCTA was -0.622; that for TAGGCCAGCATAGTCTTCTTTA was -0.878.
Still for that read-out and setting: the value for TAGAGATAGAATTGCCACCAAA was -1.16.
Still for that read-out and setting: the value for AACTCTAAGATCATCTTCTGGC was -0.0597; that for TATTAGTCAGAACCTCCTCTAG was -0.847.

In the next assay the target is GTF2H5. Described as above. To be noted: shRNA.
TATTACAAAGACGTGAGTGTCA registered a sensor-assay potency score (higher = more potent) of 0.236.
Same read-out and setting: the value for ATCAATGTCTTGAATGATGAAC was -1.38; that for TGAATGATGAACTTCTTCCCCA was -0.103; that for TTGAATGATGAACTTCTTCCCC was -0.395.
On the same count and under the same terms, the value for TTAATTCACCCACTCGCTCCTG was -0.542.
Still for that read-out and setting: as for TAATTCACCCACTCGCTCCTGG, the figure is 0.481.
Consider TAACCAATTCTGCTATTACAAA, for which the sensor-assay potency score (higher = more potent) was -1.59.
